The values that follow come from article PMC11006913.

Assay in all cases: PBM; 200 nM protein, PBS
Details in all cases: dsDNA, one strand shown

The target in experiment [1] is T1, VENTX (Homo sapiens, UniProt O95231 78-163, R121Q).
T1 sequence: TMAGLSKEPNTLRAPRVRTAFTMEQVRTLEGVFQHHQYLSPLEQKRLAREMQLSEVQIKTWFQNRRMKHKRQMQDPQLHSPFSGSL

The target of experiment [2] is T2, VENTX (Homo sapiens, UniProt O95231 78-163).
T2 sequence: T1 sequence with Q44R

Experiment [3] deals with T3, VENTX (Homo sapiens, UniProt O95231 78-163, Y115F).
T3 sequence: T1 sequence with Y38F, Q44R

The target in experiment [4] is HOXB6 (Homo sapiens, UniProt P17509 132-218, K202E).
Experiment [5] deals with HOXB6 (Homo sapiens, UniProt P17509 132-218).
Experiment [6] deals with HOXA2 (Homo sapiens, UniProt O43364 129-215, R185T).
A further experiment has as its target HOXA4 (Homo sapiens, UniProt Q00056 201-287, R217L).
Experiment [7] has as its target HOXA2 (Homo sapiens, UniProt O43364 129-215, R185K).
In experiment [8] the target is HOXA2 (Homo sapiens, UniProt O43364 129-215, Y150S).
For experiment [9], the target named is HOXA2 (Homo sapiens, UniProt O43364 129-215).
Experiment [10] deals with VAX1 (Homo sapiens, UniProt Q5SQQ9 86-172, K157R).
In experiment [11] the target is ALX1 (Homo sapiens, UniProt Q15699 118-204, L144V).
In experiment [12] the target is ALX1 (Homo sapiens, UniProt Q15699 118-204, L144R).
In experiment [13] the target is PROP1 (Homo sapiens, UniProt O75360 56-141).
Experiment [14] addresses PROP1 (Homo sapiens, UniProt O75360 56-141, R99H).
The target of experiment [15] is PROP1 (Homo sapiens, UniProt O75360 56-141, F88S).
For experiment [16], the target named is ALX1 (Homo sapiens, UniProt Q15699 118-204).
For experiment [17], the target named is HOXD13 (Homo sapiens, UniProt P35453 263-343, T313R).
The target of experiment [18] is HOXD13 (Homo sapiens, UniProt P35453 263-343).
In experiment [19] the target is HOXD13 (Homo sapiens, UniProt P35453 263-343, T313A).
For experiment [20], the target named is VAX1 (Homo sapiens, UniProt Q5SQQ9 86-172).
The target of experiment [21] is VAX1 (Homo sapiens, UniProt Q5SQQ9 86-172, T142I).
Experiment [22] addresses ALX3 (Homo sapiens, UniProt O95076 139-225, N203Q).
Experiment [23] addresses ALX3 (Homo sapiens, UniProt O95076 139-225).
The target of experiment [24] is ALX3 (Homo sapiens, UniProt O95076 139-225, L168Q).
Experiment [25] concerns the target ALX3 (Homo sapiens, UniProt O95076 139-225, L168V).
For experiment [26], the target named is ALX3 (Homo sapiens, UniProt O95076 139-225, N203S).

Residue numbers refer to the chain shown, from its start.

Sequence of HOXA2 (Homo sapiens, UniProt O43364 129-215) (O43364 129-215): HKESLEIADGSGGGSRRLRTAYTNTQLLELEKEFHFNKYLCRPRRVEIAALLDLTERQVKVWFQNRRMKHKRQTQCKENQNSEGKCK
Sequence of HOXA2 (Homo sapiens, UniProt O43364 129-215, R185T) (O43364 129-215 R185T): as the sequence (O43364 129-215) above, with R57T counted along it
Sequence of HOXA2 (Homo sapiens, UniProt O43364 129-215, R185K) (O43364 129-215 R185K): as the sequence (O43364 129-215) above, with R57K counted along it
Sequence of HOXA2 (Homo sapiens, UniProt O43364 129-215, Y150S) (O43364 129-215 Y150S): as the sequence (O43364 129-215) above, with Y22S counted along it
Sequence of VAX1 (Homo sapiens, UniProt Q5SQQ9 86-172, K157R) (Q5SQQ9 86-172 K157R): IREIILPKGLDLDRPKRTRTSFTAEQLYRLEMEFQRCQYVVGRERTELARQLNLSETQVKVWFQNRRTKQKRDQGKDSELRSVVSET
Sequence of HOXA4 (Q00056 201-287 R217L): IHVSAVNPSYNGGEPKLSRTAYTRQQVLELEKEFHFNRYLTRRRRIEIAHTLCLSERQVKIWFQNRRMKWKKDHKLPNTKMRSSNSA
Sequence of VAX1 (Homo sapiens, UniProt Q5SQQ9 86-172) (Q5SQQ9 86-172): as the sequence (Q5SQQ9 86-172 K157R) above, with R72K counted along it
Sequence of PROP1 (Homo sapiens, UniProt O75360 56-141) (O75360 56-141): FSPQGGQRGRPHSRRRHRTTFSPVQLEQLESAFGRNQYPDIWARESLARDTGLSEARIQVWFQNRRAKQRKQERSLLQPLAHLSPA
Sequence of ALX3 (Homo sapiens, UniProt O95076 139-225, N203Q) (O95076 139-225 N203Q): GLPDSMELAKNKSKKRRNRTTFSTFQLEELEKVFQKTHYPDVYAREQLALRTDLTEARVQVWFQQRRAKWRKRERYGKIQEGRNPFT
Sequence of HOXB6 (Homo sapiens, UniProt P17509 132-218, K202E) (P17509 132-218 K202E): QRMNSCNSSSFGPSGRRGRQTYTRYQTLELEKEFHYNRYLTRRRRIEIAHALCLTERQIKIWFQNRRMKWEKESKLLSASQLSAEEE
Sequence of HOXB6 (Homo sapiens, UniProt P17509 132-218) (P17509 132-218): as the sequence (P17509 132-218 K202E) above, with E71K counted along it
Sequence of HOXD13 (Homo sapiens, UniProt P35453 263-343) (P35453 263-343): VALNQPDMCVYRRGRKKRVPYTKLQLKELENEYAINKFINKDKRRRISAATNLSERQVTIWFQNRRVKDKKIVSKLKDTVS
Sequence of PROP1 (Homo sapiens, UniProt O75360 56-141, F88S) (O75360 56-141 F88S): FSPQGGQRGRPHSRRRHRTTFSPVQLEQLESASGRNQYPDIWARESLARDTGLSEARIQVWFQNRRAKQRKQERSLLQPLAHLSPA
Sequence of ALX1 (Homo sapiens, UniProt Q15699 118-204) (Q15699 118-204): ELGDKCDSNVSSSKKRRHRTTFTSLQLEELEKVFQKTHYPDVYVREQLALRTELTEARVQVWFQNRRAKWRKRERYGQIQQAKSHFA
Sequence of ALX1 (Homo sapiens, UniProt Q15699 118-204, L144R) (Q15699 118-204 L144R): as the sequence (Q15699 118-204) above, with L27R counted along it
Sequence of VAX1 (Homo sapiens, UniProt Q5SQQ9 86-172, T142I) (Q5SQQ9 86-172 T142I): as the sequence (Q5SQQ9 86-172 K157R) above, with T57I, R72K counted along it
Sequence of HOXD13 (Homo sapiens, UniProt P35453 263-343, T313R) (P35453 263-343 T313R): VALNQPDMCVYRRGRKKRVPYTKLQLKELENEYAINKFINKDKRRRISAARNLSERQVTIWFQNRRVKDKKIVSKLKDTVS
Sequence of ALX3 (Homo sapiens, UniProt O95076 139-225, L168V) (O95076 139-225 L168V): as the sequence (O95076 139-225 N203Q) above, with L30V, Q65N counted along it
Sequence of ALX3 (Homo sapiens, UniProt O95076 139-225, L168Q) (O95076 139-225 L168Q): as the sequence (O95076 139-225 N203Q) above, with L30Q, Q65N counted along it
Sequence of PROP1 (Homo sapiens, UniProt O75360 56-141, R99H) (O75360 56-141 R99H): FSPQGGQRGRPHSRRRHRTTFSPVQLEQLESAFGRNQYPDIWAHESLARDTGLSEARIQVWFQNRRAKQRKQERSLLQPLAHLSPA
Sequence of HOXD13 (Homo sapiens, UniProt P35453 263-343, T313A) (P35453 263-343 T313A): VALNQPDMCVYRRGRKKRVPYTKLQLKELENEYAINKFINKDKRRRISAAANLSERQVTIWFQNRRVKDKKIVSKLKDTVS
Sequence of ALX3 (Homo sapiens, UniProt O95076 139-225) (O95076 139-225): as the sequence (O95076 139-225 N203Q) above, with Q65N counted along it
Sequence of ALX3 (Homo sapiens, UniProt O95076 139-225, N203S) (O95076 139-225 N203S): as the sequence (O95076 139-225 N203Q) above, with Q65S counted along it
Sequence of ALX1 (Homo sapiens, UniProt Q15699 118-204, L144V) (Q15699 118-204 L144V): as the sequence (Q15699 118-204) above, with L27V counted along it

Consider CAGAGGGC, for which the binding signal in the experiment with VENTX [1] is 8.16 upbm affinity estimate (log intensity, higher = more binding, comparable within an allelic series); with VENTX [2] it was 8.02 upbm affinity estimate (log intensity, higher = more binding, comparable within an allelic series); in the experiment with VENTX [3], 8.12 upbm affinity estimate (log intensity, higher = more binding, comparable within an allelic series); with HOXB6 [4], 9.04 upbm affinity estimate (log intensity, higher = more binding, comparable within an allelic series); with HOXB6 [5] it was 9.01 upbm affinity estimate (log intensity, higher = more binding, comparable within an allelic series).

As for CATTAGCG, the binding signal is 11.8 upbm affinity estimate (log intensity, higher = more binding, comparable within an allelic series) in the experiment with VENTX [1]; 12.7 upbm affinity estimate (log intensity, higher = more binding, comparable within an allelic series) with VENTX [2]; 11.6 upbm affinity estimate (log intensity, higher = more binding, comparable within an allelic series) with VENTX [3]; 12.3 upbm affinity estimate (log intensity, higher = more binding, comparable within an allelic series) in the experiment with HOXA2 [6]; 11.4 upbm affinity estimate (log intensity, higher = more binding, comparable within an allelic series) with HOXA4; 13.1 upbm affinity estimate (log intensity, higher = more binding, comparable within an allelic series) with HOXA2 [7]. In addition, the binding signal with HOXA2 [8] was 10.7 upbm affinity estimate (log intensity, higher = more binding, comparable within an allelic series); with HOXA2 [9], 12.1 upbm affinity estimate (log intensity, higher = more binding, comparable within an allelic series).

As for CCATTAGC, the binding signal with VENTX [1] is 12.2 upbm affinity estimate (log intensity, higher = more binding, comparable within an allelic series); with VENTX [2] it was 12.9 upbm affinity estimate (log intensity, higher = more binding, comparable within an allelic series); in the experiment with VENTX [3], 11.9 upbm affinity estimate (log intensity, higher = more binding, comparable within an allelic series); with HOXA2 [6] it was 12.3 upbm affinity estimate (log intensity, higher = more binding, comparable within an allelic series); in the experiment with HOXA4 it was 11.4 upbm affinity estimate (log intensity, higher = more binding, comparable within an allelic series); with HOXA2 [7] it was 13.1 upbm affinity estimate (log intensity, higher = more binding, comparable within an allelic series). For the same sequence, the binding signal in the experiment with HOXA2 [8] is 10.6 upbm affinity estimate (log intensity, higher = more binding, comparable within an allelic series); with HOXA2 [9], 12 upbm affinity estimate (log intensity, higher = more binding, comparable within an allelic series); in the experiment with VAX1 [10] it was 12.4 upbm affinity estimate (log intensity, higher = more binding, comparable within an allelic series).

With CTCCGTCC, the binding signal in the experiment with VENTX [1] was 8.11 upbm affinity estimate (log intensity, higher = more binding, comparable within an allelic series); in the experiment with VENTX [2], 8.05 upbm affinity estimate (log intensity, higher = more binding, comparable within an allelic series); with VENTX [3] it was 8.03 upbm affinity estimate (log intensity, higher = more binding, comparable within an allelic series); in the experiment with ALX1 [11], 6.35 upbm affinity estimate (log intensity, higher = more binding, comparable within an allelic series); with ALX1 [12], 6.21 upbm affinity estimate (log intensity, higher = more binding, comparable within an allelic series); with PROP1 [13] it was 6.5 upbm affinity estimate (log intensity, higher = more binding, comparable within an allelic series). Also, the binding signal in the experiment with PROP1 [14] was 6.55 upbm affinity estimate (log intensity, higher = more binding, comparable within an allelic series); in the experiment with PROP1 [15] it was 6.51 upbm affinity estimate (log intensity, higher = more binding, comparable within an allelic series); with ALX1 [16], 6.3 upbm affinity estimate (log intensity, higher = more binding, comparable within an allelic series).

Consider GTCCACGA, for which the binding signal is 8.05 upbm affinity estimate (log intensity, higher = more binding, comparable within an allelic series) in the experiment with VENTX [1]; 7.92 upbm affinity estimate (log intensity, higher = more binding, comparable within an allelic series) in the experiment with VENTX [2]; 7.98 upbm affinity estimate (log intensity, higher = more binding, comparable within an allelic series) in the experiment with VENTX [3].

Regarding CGCCCGGA, the binding signal is 7.98 upbm affinity estimate (log intensity, higher = more binding, comparable within an allelic series) in the experiment with VENTX [1]; 7.85 upbm affinity estimate (log intensity, higher = more binding, comparable within an allelic series) in the experiment with VENTX [2]; 8.06 upbm affinity estimate (log intensity, higher = more binding, comparable within an allelic series) in the experiment with VENTX [3]; 9.55 upbm affinity estimate (log intensity, higher = more binding, comparable within an allelic series) with HOXD13 [17]; 9.51 upbm affinity estimate (log intensity, higher = more binding, comparable within an allelic series) with HOXD13 [18]; 9.62 upbm affinity estimate (log intensity, higher = more binding, comparable within an allelic series) with HOXD13 [19].

With ATCGATAA, the binding signal with VENTX [1] was 10.3 upbm affinity estimate (log intensity, higher = more binding, comparable within an allelic series); with VENTX [2] it was 11 upbm affinity estimate (log intensity, higher = more binding, comparable within an allelic series); with VENTX [3], 10.2 upbm affinity estimate (log intensity, higher = more binding, comparable within an allelic series).

In the case of CCCACGCA, the binding signal was 8.08 upbm affinity estimate (log intensity, higher = more binding, comparable within an allelic series) in the experiment with VENTX [1]; 7.93 upbm affinity estimate (log intensity, higher = more binding, comparable within an allelic series) in the experiment with VENTX [2]; 7.96 upbm affinity estimate (log intensity, higher = more binding, comparable within an allelic series) with VENTX [3]; 7.08 upbm affinity estimate (log intensity, higher = more binding, comparable within an allelic series) with VAX1 [20]; 7.21 upbm affinity estimate (log intensity, higher = more binding, comparable within an allelic series) in the experiment with VAX1 [21]; 7.04 upbm affinity estimate (log intensity, higher = more binding, comparable within an allelic series) in the experiment with VAX1 [10].

Regarding GCCCCCCC, the binding signal was 8.24 upbm affinity estimate (log intensity, higher = more binding, comparable within an allelic series) with VENTX [1]; 8.18 upbm affinity estimate (log intensity, higher = more binding, comparable within an allelic series) with VENTX [2]; 8.34 upbm affinity estimate (log intensity, higher = more binding, comparable within an allelic series) with VENTX [3]; 7.05 upbm affinity estimate (log intensity, higher = more binding, comparable within an allelic series) in the experiment with HOXA2 [6]; 9.94 upbm affinity estimate (log intensity, higher = more binding, comparable within an allelic series) with HOXA2 [7]; 10.3 upbm affinity estimate (log intensity, higher = more binding, comparable within an allelic series) in the experiment with HOXA2 [8]. The binding signal in the experiment with HOXA2 [9] was 7.28 upbm affinity estimate (log intensity, higher = more binding, comparable within an allelic series).

CAGGGGGG: the binding signal in the experiment with VENTX [1] is 8.13 upbm affinity estimate (log intensity, higher = more binding, comparable within an allelic series); in the experiment with VENTX [2], 8.11 upbm affinity estimate (log intensity, higher = more binding, comparable within an allelic series); in the experiment with VENTX [3] it was 8.09 upbm affinity estimate (log intensity, higher = more binding, comparable within an allelic series); in the experiment with ALX3 [22], 7.62 upbm affinity estimate (log intensity, higher = more binding, comparable within an allelic series); with ALX3 [23] it was 7.33 upbm affinity estimate (log intensity, higher = more binding, comparable within an allelic series); with ALX3 [24], 7.58 upbm affinity estimate (log intensity, higher = more binding, comparable within an allelic series). For the same sequence, the binding signal was 7.5 upbm affinity estimate (log intensity, higher = more binding, comparable within an allelic series) with ALX3 [25] and 7.6 upbm affinity estimate (log intensity, higher = more binding, comparable within an allelic series) with ALX3 [26].
